Screening data (PubChem BioAssay)
Shown are actives, neighbours in structure and some others; about 5.1% of the full set was active somewhere.
S1P3 antagonist: antagonists of human S1P3 receptor. CHO S1P3 NFAT-BLA reporter, FRET fluorescence, antagonist mode. inhibition, % at 4.98 µM. actives 0.27% (n = 170,000). AID 485;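 active means inhibition above the plate cutoff, the mean inhibition of test wells on that plate plus 3 SD, cut at about 28% in these data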;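 further: cells challenged with S1P at its EC80 of 0.8 µM; blue over green emission ratio from cleaved BLA substrate after 4 h stimulation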
S1P4 antag: antagonists of human S1P4 receptor; inhibition, % at 4.98 µM; actives 0.26% (n = 220,000); S1P4-expressing cells, antagonist mode, reporter read-out; in the data active means inhibition above about 29%
Target sequence (O95977 whole entry, looked up): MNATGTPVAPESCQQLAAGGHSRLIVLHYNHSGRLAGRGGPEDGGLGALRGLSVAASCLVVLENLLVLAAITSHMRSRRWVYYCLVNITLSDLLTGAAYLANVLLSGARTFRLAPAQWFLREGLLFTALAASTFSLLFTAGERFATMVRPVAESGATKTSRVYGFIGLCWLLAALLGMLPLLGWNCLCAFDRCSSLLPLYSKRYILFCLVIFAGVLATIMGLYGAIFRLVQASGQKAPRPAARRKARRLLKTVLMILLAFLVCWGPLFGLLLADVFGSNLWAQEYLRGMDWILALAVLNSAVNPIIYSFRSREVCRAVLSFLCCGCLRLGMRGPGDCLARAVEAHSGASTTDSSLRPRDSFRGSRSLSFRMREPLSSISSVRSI
ROMK mod: modulates human ROMK potassium channel activity; Tet-inducible ROMK, thallium flux fluorescence; actives lie on both sides; actives 2% (n = 130,000); AID 1918; B-score at 10 µM;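 active means signal ratio slope over the read window, or its plate-corrected B-score, at least 3 SD from the plate mean, either direction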;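 further: B-score of the F/F0 ratio slope over 7 to 12 s after thallium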
Cl transport mod: modulators of human KCC2 chloride dependent transport | actives 2.2% (n = 190,000) | AID 1456 | B-score of Tl+ flux slope (higher = more flux/activation; lower = inhibition) at 10 µM | KCC2 cells, thallium flux FluoZin-2 fluorescence;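 active means thallium flux slope and its plate-corrected score both differing from the plate sample mean at a set confidence after two filtering rounds, in either direction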;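 further: slope of fluorescence scaled to starting intensity during 10 to 20 s after thallium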
S1P4 ag: human S1P4 receptor agonism | AID 1509 | O95977 | activation, % at 4.98 µM | S1P4-expressing cell line, agonist reporter assay | actives 0.35% (n = 220,000); in the data active means activation above about 11%
RAM inhibit: blocks the yeast RAM network | inhibition, % at 50 µM | S. cerevisiae dse1pr::URA3 reporter, 5-FOA growth OD615, 2 d; analog-sensitive cbk1-as2 kinase mutant strain | actives 1.8% (n = 190,000);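 active means inhibition above a set limit, 3 SD over mean compound inhibition, cut at about 8.4% in these data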;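 further: inhibition rescues growth on 5-FOA so higher OD means more RAM inhibition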
ROMK hit retest: retested hit modulating human ROMK potassium channel | normalized thallium flux (F/F0 slope) at 10 µM | actives 54% (n = 3,000) | ROMK thallium flux, fluorescence ratio; active compounds read low | shares compounds with ROMK mod;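 active means Flux at 10 µM at least 3 SD below or above vehicle control mean in one or both replicates; inconclusive means no clear call, values can overlap the other calls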
Numbers stand for hits; . = inactive; ? = inconclusive; / = not tested or not shown.

SMILES | S1P3 antagonist | S1P4 antag | ROMK mod | Cl transport mod | S1P4 ag | RAM inhibit | ROMK hit retest
CCOC(=O)c1c(C)n(-c2ccccc2)c2ccc(O)c(CN(C)C)c12 | . | . | -1.8 | . | . | . | ?
CCCCN1C(=O)C2C(c3ccc(OC)cc3O)NC(CC(C)C)(C(=O)O)C2C1=O (stereo not given) | . | . | / | . | . | . | .
CCc1cc2c(NCC3CCCO3)nc(C)nc2s1 (stereo not given) | / | . | . | . | . | . | /
O=C(NCCN1C(=O)CSC1=O)C1CC(=O)N(c2ccccc2)C1 (stereo not given) | . | . | 0.91 | . | . | . | .
COc1ccc(CCn2c(=O)c3cccnc3n(Cc3ccc([N+](=O)[O-])cc3)c2=O)cc1OC | . | . | . | . | . | . | /
O=S(=O)(/N=C(/Nc1cccc2ccccc12)c1ccccc1)c1cccs1 | / | . | / | . | . | . | 0.0604
C/C(=N\NC(=O)Cn1cc([N+](=O)[O-])cn1)c1ccco1 | . | . | / | . | . | / | /
CC(=O)c1ccccc1NC(=O)Cn1c(=O)cnc2ccccc21 | . | . | / | . | . | . | /
CCOC(=O)C1CCN(C(=O)COc2cc(C)c(Br)cc2C)CC1 | . | . | -4.9 | . | . | . | 0.0581
COCCN1C(=O)N[C@@H](c2ccco2)C(C(C)=O)=C1C | . | . | . | . | . | . | /
COC(=O)C1(C)Cc2cc(OC(C)=O)c(OC(C)=O)cc2N1 (stereo not given) | . | . | / | / | . | / | /
CCN(CC)C(=O)CSc1ncnc2sc(C)c(C)c12 | . | . | . | . | . | . | /
CN=C1S/C(=C\c2cn(CC(=O)OC)c3ccccc23)C(=O)N1C | . | . | 0.78 | / | . | . | .
CN(Cc1ccccc1)C(=O)c1ccccc1NC(=O)c1ccccc1 | / | . | . | / | . | . | /
CCOc1cc(/C=N/N=C(N)N)ccc1OCc1ccc(Cl)cc1 | . | . | -3.9 | . | . | 9.8 | 0.053
NNC(=O)c1csc(-c2ccc(C(F)(F)F)cc2Cl)n1 | . | . | / | . | . | / | /
COc1ccc(C(=O)OCCNC(=O)c2c(Cl)nc3ccccn23)cc1 | . | . | / | . | . | . | 0.0587
CCc1sc(C(=O)Nc2ccccc2N2CCOCC2)cc1C | . | . | -2.6 | . | . | . | 0.064
CCN(CC)c1ccc(/C=N/NC(=O)OC)c(O)c1 | / | . | . | . | . | . | /
O=C(CCCC(=O)N1CCN(c2ccc([N+](=O)[O-])cc2)CC1)c1ccccc1 | . | . | -3.2 | . | . | . | 0.058
CCC(CNc1cc(OC)cc2cccnc12)NC1CCCCC1 (stereo not given) | . | . | / | . | . | / | 0.0536
Cc1ccccc1NC(=S)NC(NC(=O)COc1ccccc1)C(Cl)(Cl)Cl (stereo not given) | / | . | / | / | . | . | /
O=C(Cn1nc(-c2cccc(Cl)c2)ccc1=O)Nc1ccc(C(=O)NC2CC2)cc1 | . | . | . | . | . | . | /
Cc1ccc(C(=O)N/C(=C\c2ccc(Cl)cc2)C(=O)NCCCN2CCOCC2)cc1 | . | . | . | . | . | . | /
COC(=O)c1[nH]c2ccc(F)cc2c1NS(=O)(=O)c1ccc(OC)cc1 | . | . | . | . | . | . | .
SMILES | S1P3 antagonist | S1P4 antag | ROMK mod | Cl transport mod | S1P4 ag | RAM inhibit | ROMK hit retest
CC1=NOC(=O)/C1=C/c1ccc(N(C)C)cc1 | / | . | / | . | . | . | ?
Cc1ccccc1OCc1n(CC(=O)OC2CC(C)CCC2C(C)C)c2ccccc2[n+]1C (stereo not given) | . | . | / | . | . | . | 0.042
CC[C@@H](C)C(N)c1cn([C@@H](CCC(=O)O)C(=O)N2CCNCC2)nn1 (stereo not given in full) | . | . | / | . | . | . | /
CC1(C)NC(=O)N(CCCCOc2ccc(Cl)cc2C=O)C1=O | . | . | 3.85 | . | . | . | .
COc1ccccc1CN(Cc1cc2cc(C)cc(C)c2[nH]c1=O)Cc1nnnn1CC1CCCO1 (stereo not given) | . | . | -4.07 | . | . | . | 0.0655
CCCCn1c(SCC(=O)Nc2cc(C)[nH]n2)nc2ccsc2c1=O | / | . | / | . | . | . | /
O=C(COC(=O)c1cccs1)Nc1ccccc1C(F)(F)F | . | . | / | . | . | . | /
COc1ccc(NC(=O)C(Cl)=C(Cl)Cl)cn1 | . | . | . | . | . | . | /
